Where “and” joins values, the source holds several entries; their conditions need not be identical. Equal values may be shown once. Inconclusive results are not listed. Calls of active or inactive are those of the source. How the source made its calls, unless noted: active means hit-call score of the fitted dose curve at least 0.9, where 1 is the maximum; inactive means score below 0.9.
How the values were obtained:
[1] = ATG_NFI_CIS: Attagene CIS-FACTORIAL HepG2 Assay for human Nuclear Factor I (NFI) (AID 2282989); conditions: HepG2 cis-regulatory reporter, NFI response element transcription; actives raise or lower the signal
Summary of the method: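 Transient MRTU transfection of HepG2 → 24 h chemical dosing → total RNA, oligo(dT) RT → PCR, 6-FAM primer extension, HpaI cut → capillary electrophoresis. Endpoint fitted bidirectionally relative to DMSO.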

[2] = target: Myc proto-oncogene protein (Homo sapiens) (UniProt P01106); test: ATG_Myc_CIS: Attagene CIS-FACTORIAL HepG2 Assay for human Myelocytomatosis (Myc) Proto-Oncogene Transcription Factor (AID 2282990); conditions: HepG2, Attagene cis-reporter transcription factor activity; actives raise or lower the signal
Chain of Myc proto-oncogene protein (Homo sapiens) (P01106 whole entry, looked up, the tested form may be a part): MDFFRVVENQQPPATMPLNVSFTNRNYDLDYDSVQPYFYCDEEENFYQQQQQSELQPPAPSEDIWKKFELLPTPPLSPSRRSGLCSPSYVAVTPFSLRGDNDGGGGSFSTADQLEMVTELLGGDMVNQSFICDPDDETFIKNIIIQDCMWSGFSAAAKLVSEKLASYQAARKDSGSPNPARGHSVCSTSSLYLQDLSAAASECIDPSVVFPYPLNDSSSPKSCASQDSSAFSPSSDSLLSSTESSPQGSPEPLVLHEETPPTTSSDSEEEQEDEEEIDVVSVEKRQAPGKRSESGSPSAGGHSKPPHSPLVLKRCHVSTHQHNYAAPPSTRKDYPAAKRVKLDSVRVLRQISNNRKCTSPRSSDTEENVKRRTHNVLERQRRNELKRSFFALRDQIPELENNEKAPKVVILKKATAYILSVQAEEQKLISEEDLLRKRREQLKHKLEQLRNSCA
Summary of the method: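 Read-out: fluorescent reporter mRNA fragments resolved by capillary electrophoresis after RT-PCR. Human HepG2 liver cells carried transfected cis-element reporter units and were dosed for 24 h. Gain or loss of signal fitted relative to DMSO baseline.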

[3] = ATG_NRF2_ARE_CIS: Attagene CIS-FACTORIAL HepG2 Assay for human Nuclear Factor Erythroid 2 Related Factor 2 (NFR2) response to Antioxidant Response Elements (ARE) (AID 2282992); conditions: HepG2 Attagene ARE/NRF2 reporter, transcription factor activity; actives raise or lower the signal;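 on AC50: reporter mRNA level measured by RT-PCR and capillary electrophoresis fluorescence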
Summary of the method: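 HepG2 cells transiently transfected with multiplexed cis-regulated reporter transcription units measure endogenous transcription factor activity. Reporter mRNA at 24 h is quantified by RT-PCR, fluorescent labelling and capillary electrophoresis, with bidirectional fitting relative to DMSO.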

[4] = target: human Peroxisome Proliferator-activated Receptor alpha (PPARa), PPARA (gene 5465) (UniProt Q07869); test: ATG_PPARa_TRANS: Attagene TRANS-FACTORIAL HepG2 Assay for human Peroxisome Proliferator-activated Receptor alpha (PPARa) (AID 2283001; active means hit-call score of the fitted dose curve at least 0.9, where 1 is the maximum;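 on AC50: potency for gain of reporter signal over DMSO so agonist or activator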)
Chain of human Peroxisome Proliferator-activated Receptor alpha (PPARa), PPARA (gene 5465) (Q07869 whole entry, looked up, the tested form may be a part): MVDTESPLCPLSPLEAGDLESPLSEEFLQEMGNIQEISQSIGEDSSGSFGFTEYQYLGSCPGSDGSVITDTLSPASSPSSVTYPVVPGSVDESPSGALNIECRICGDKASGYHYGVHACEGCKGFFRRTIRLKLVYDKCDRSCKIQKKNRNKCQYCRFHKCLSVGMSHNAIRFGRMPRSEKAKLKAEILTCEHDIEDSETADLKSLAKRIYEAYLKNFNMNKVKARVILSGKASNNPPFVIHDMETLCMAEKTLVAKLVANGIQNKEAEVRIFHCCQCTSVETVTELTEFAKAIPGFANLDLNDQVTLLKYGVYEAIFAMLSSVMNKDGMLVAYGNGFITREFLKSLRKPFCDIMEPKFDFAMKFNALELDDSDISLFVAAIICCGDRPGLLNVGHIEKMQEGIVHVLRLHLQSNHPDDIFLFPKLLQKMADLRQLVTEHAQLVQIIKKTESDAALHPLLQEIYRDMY
Summary of the method: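 Measures transcriptional activity of an exogenous chimeric PPARa-Gal4 protein in transiently transfected HepG2 cells after 24 h dosing. Reporter mRNA quantified via RT-PCR and capillary electrophoresis; DMSO served as negative control.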

[5] = target: Peroxisome proliferator-activated receptor gamma (Homo sapiens) (UniProt P37231); test: ATG_PPARg_TRANS: Attagene TRANS-FACTORIAL HepG2 Assay for human Peroxisome Proliferator-activated Receptor-gamma (PPARg) (AID 2283007; active means hit-call score of the fitted dose curve at least 0.9, where 1 is the maximum)
Chain of Peroxisome proliferator-activated receptor gamma (Homo sapiens) (P37231 whole entry, looked up, the tested form may be a part): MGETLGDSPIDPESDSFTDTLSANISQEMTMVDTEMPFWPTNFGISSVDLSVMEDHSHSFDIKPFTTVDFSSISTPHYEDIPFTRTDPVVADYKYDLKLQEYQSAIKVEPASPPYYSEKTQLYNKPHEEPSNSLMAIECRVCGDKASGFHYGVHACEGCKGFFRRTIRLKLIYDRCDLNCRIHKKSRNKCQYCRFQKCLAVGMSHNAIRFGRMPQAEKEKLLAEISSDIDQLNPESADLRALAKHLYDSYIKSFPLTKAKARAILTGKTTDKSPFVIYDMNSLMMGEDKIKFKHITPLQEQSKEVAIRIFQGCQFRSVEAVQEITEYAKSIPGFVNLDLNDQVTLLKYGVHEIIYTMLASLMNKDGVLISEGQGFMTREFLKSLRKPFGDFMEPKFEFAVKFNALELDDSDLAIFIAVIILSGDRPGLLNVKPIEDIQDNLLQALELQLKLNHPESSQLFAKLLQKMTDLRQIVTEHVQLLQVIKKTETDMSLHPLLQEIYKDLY
Summary of the method: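 Transient transfection of HepG2 with GAL4-UAS-driven reporter units; chemical dosing 24 h; total RNA → oligo(dT) RT → PCR with reporter primers → 6-FAM primer extension → HpaI digest 2 h 37 C → capillary electrophoresis. Positive direction vs DMSO.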

[6] = target: human RAR-related Orphan Receptor beta (RORb), RORB (gene 6096) (UniProt Q92753); test: ATG_RORb_TRANS: Attagene TRANS-FACTORIAL HepG2 Assay for human RAR-related Orphan Receptor beta (RORb) (AID 2283010; active means hit-call score of the fitted dose curve at least 0.9, where 1 is the maximum)
Chain of human RAR-related Orphan Receptor beta (RORb), RORB (gene 6096) (Q92753 whole entry, looked up, the tested form may be a part): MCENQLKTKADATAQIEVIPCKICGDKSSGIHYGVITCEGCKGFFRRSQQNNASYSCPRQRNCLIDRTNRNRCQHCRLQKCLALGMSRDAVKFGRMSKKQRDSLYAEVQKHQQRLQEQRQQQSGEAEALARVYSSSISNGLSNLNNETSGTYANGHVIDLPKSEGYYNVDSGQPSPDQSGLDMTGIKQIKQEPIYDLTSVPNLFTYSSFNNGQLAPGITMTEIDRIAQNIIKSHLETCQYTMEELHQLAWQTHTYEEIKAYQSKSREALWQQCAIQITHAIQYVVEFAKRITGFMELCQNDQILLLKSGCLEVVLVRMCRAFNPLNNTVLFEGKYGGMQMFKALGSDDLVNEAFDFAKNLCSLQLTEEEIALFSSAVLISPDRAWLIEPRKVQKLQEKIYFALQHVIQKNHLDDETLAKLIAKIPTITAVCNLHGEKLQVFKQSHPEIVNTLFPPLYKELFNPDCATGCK
Summary of the method: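 In this TRANS-format test, human HepG2 cells express chimeric NR-Gal4 fusion proteins driving GAL4-UAS reporters. After 24 h dosing, reporter transcripts are measured by fluorescent RT-PCR/capillary electrophoresis, with DMSO as negative control.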

[7] = ATG_Oct_MLP_CIS: Attagene CIS-FACTORIAL HepG2 Assay for human Octamer-Binding Transcription Factor (Oct) (AID 2282993); conditions: HepG2 Attagene cis-factorial Oct reporter, mRNA; actives raise or lower the signal
Summary of the method: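 Transient MRTU transfection of HepG2 → 24 h compound treatment → RNA isolation, reverse transcription, PCR → 6-FAM primer extension, HpaI digest → capillary electrophoresis. Activity fitted both directions against DMSO.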

[8] = target: Retinoic acid receptor alpha (Homo sapiens) (UniProt P10276); test: ATG_RARa_TRANS: Attagene TRANS-FACTORIAL HepG2 Assay for human Retinoic Acid Receptor alpha (RARa) (AID 2283005; active means hit-call score of the fitted dose curve at least 0.9, where 1 is the maximum)
Chain of Retinoic acid receptor alpha (Homo sapiens) (P10276 whole entry, looked up, the tested form may be a part): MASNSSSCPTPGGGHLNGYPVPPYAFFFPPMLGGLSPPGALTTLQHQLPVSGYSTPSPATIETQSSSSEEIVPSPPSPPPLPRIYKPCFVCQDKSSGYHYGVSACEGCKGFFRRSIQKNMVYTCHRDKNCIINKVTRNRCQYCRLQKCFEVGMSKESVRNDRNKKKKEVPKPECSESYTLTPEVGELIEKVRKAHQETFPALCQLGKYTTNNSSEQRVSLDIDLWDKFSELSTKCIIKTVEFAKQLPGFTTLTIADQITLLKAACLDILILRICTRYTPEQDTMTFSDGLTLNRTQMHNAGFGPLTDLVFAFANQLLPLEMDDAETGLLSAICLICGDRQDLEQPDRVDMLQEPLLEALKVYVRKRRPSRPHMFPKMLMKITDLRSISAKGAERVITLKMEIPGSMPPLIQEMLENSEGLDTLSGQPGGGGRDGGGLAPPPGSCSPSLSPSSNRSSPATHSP
Summary of the method: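 HepG2 transiently transfected with multiplex GAL4-UAS reporter units including a human RARa–GAL4 chimera; 24 h compound exposure. Reporter mRNA quantified by RT-PCR, 6-FAM labeling and capillary electrophoresis; gain of signal versus DMSO.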

[9] = target: Nuclear receptor subfamily 1 group I member 2 (Homo sapiens) (UniProt O75469); test: ATG_PXR_TRANS: Attagene TRANS-FACTORIAL HepG2 Assay for human Pregnane X Receptor (PXR) (AID 2283008; active means hit-call score of the fitted dose curve at least 0.9, where 1 is the maximum)
Chain of Nuclear receptor subfamily 1 group I member 2 (Homo sapiens) (O75469 whole entry, looked up, the tested form may be a part): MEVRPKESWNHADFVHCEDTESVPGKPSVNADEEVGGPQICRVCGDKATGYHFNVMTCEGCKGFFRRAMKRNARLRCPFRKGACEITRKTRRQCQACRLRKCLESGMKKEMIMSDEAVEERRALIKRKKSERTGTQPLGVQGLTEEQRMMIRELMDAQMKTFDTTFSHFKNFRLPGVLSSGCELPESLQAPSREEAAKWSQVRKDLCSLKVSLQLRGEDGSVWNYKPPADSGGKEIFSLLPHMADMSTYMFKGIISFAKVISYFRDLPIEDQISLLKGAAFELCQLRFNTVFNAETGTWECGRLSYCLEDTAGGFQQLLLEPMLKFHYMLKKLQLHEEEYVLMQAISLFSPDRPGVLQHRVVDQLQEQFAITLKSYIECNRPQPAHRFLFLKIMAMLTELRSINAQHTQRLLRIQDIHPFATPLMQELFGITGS
Summary of the method: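 HepG2 cells transiently transfected with multiple reporter units, here a PXR-GAL4 chimera driving a GAL4-UAS reporter; 24 h compound exposure. Reporter mRNA measured by RT-PCR, FAM labelling and capillary electrophoresis; gain of signal fitted against DMSO baseline.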

[10] = BSK_3C_TissueFactor: BioMAP Diversity Plus: 3C Assay for Tissue Factor Biomarker Activity (AID 2282997); conditions: BioMAP 3C HUVEC, tissue factor biomarker readout; actives raise or lower the signal
Summary of the method: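 Dosing of human umbilical vein endothelial cells preceded a 24 h incubation. Tissue Factor was then read by ELISA, with increases and decreases both scored relative to DMSO controls.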

[11] = BSK_3C_VCAM1: BioMAP Diversity Plus: 3C Assay for Vascular cell adhesion molecule 1 (VCAM1) Biomarker Activity (AID 2282999); conditions: BioMAP 3C HUVEC, VCAM1 ELISA, cytokine-stimulated; actives raise or lower the signal
Summary of the method: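 Human umbilical vein endothelial cells (3C system), biomarker read by ELISA 24 h after dosing; bidirectional fit against DMSO baseline. Cytotoxicity tracked by SRB total-protein staining in parallel cultures at biomarker time.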

[12] = BSK_4H_Eotaxin3: BioMAP Diversity Plus: 4H Assay for Eotaxin 3 Biomarker Activity (AID 2283000); conditions: primary human endothelial cells (HUVEC); actives raise or lower the signal
Summary of the method: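 Human umbilical vein endothelial cells (BSK_4H system) dosed with test chemical; Eotaxin-3 (CCL26) measured by ELISA 24 h after dosing. Bidirectional curve fitting relative to DMSO negative control as baseline.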

[13] = read-out: Intercellular Adhesion Molecule 1 (ICAM1), ICAM1 (gene 3383); test: BSK_3C_ICAM1: BioMAP Diversity Plus: 3C Assay for Intercellular Adhesion Molecule 1 (ICAM1) Biomarker Activity (AID 2283003); conditions: primary human endothelial cells (HUVEC); actives raise or lower the signal
Summary of the method: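 Human vascular endothelial primary cells, 3C conditions, 24 h treatment. ICAM-1 by ELISA.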

[14] = target: human Retinoic Acid Receptor gamma (RARg), RARG (gene 5916) (UniProt P13631); test: ATG_RARg_TRANS: Attagene TRANS-FACTORIAL HepG2 Assay for human Retinoic Acid Receptor gamma (RARg) (AID 2283009; active means hit-call score of the fitted dose curve at least 0.9, where 1 is the maximum)
Chain of human Retinoic Acid Receptor gamma (RARg), RARG (gene 5916) (P13631 whole entry, looked up, the tested form may be a part): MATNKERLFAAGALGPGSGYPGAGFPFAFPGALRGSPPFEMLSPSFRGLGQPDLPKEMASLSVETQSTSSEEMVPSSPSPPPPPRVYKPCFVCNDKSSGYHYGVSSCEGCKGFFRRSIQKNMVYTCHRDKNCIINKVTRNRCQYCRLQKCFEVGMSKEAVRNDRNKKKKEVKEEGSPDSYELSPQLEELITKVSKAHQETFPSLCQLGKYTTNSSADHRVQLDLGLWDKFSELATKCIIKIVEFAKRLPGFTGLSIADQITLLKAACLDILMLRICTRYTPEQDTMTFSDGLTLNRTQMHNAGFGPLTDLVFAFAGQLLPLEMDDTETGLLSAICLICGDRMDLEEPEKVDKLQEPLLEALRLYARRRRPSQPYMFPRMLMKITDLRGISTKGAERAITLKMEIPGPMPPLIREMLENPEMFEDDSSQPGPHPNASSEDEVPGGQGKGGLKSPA
Summary of the method: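 HepG2, RARg-GAL4 TRANS system, 24 h exposure; reporter mRNA by RT-PCR + CE fluorescence; increase over DMSO.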

[15] = target: Cellular tumor antigen p53 (Homo sapiens) (UniProt P04637); test: ATG_p53_CIS: Attagene CIS-FACTORIAL HepG2 Assay for human p53 Transcription Factor (AID 2282994); conditions: HepG2 p53 cis-element reporter, Attagene mRNA; actives raise or lower the signal
Chain of Cellular tumor antigen p53 (Homo sapiens) (P04637 whole entry, looked up): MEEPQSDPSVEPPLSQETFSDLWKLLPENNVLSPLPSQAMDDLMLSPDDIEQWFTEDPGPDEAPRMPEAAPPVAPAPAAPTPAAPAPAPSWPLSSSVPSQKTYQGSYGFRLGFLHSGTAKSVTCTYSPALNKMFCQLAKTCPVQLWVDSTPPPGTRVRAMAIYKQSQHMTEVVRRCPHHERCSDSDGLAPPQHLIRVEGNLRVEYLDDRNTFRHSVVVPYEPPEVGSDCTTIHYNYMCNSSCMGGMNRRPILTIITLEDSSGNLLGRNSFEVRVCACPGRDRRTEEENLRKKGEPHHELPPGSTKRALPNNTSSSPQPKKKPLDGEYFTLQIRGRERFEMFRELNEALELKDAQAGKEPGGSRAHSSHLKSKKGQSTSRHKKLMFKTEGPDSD
Summary of the method: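 HepG2 cells transiently transfected with multiplexed cis-regulated reporter transcription units read endogenous TF activity. After 24 h compound exposure, reporter mRNA was quantified by RT-PCR, fluorescent labelling, HpaI digestion and capillary electrophoresis; bidirectional fits versus DMSO baseline.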

[16] = target: human Peroxisome Proliferator-activated Receptor delta (PPARd), PPARD (gene 5467) (UniProt Q03181); test: ATG_PPARd_TRANS: Attagene TRANS-FACTORIAL HepG2 Assay for human Peroxisome Proliferator-activated Receptor delta (PPARd) (AID 2283002; active means hit-call score of the fitted dose curve at least 0.9, where 1 is the maximum)
Chain of human Peroxisome Proliferator-activated Receptor delta (PPARd), PPARD (gene 5467) (Q03181 whole entry, looked up, the tested form may be a part): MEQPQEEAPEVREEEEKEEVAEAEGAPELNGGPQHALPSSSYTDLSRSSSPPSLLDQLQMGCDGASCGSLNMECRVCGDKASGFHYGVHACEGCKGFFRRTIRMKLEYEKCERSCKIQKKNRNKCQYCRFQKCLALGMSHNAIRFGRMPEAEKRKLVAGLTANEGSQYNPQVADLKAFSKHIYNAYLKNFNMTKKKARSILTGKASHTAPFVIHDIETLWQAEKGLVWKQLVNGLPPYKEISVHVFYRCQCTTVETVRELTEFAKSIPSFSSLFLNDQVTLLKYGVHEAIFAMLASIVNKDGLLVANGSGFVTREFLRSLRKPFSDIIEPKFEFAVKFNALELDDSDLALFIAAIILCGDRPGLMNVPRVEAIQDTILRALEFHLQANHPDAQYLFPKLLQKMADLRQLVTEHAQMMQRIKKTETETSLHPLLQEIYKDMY
Summary of the method: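 Read-out: reporter mRNA induction, quantified by fluorescent RT-PCR products resolved by capillary electrophoresis. Human HepG2 liver cells carried transiently transfected Gal4-UAS reporter constructs with chimeric NR-Gal4 fusions. Cells were dosed for 24 h; DMSO served as baseline.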

[17] = ATG_NF_kB_CIS: Attagene CIS-FACTORIAL HepG2 Assay for human Nuclear Factor Kappa B (NF-kB) (AID 2282991); conditions: HepG2 Attagene cis-factorial NF-kB reporter mRNA; actives raise or lower the signal
Summary of the method: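 Transient MRTU transfection of human HepG2 liver cells → 24 h chemical exposure → total RNA, oligo(dT) RT → PCR, 6-FAM primer extension, HpaI digest 2 h 37 C → CE fragment analysis. Bidirectional fitting, DMSO negative control.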

[18] = target: human Retinoic Acid Receptor beta (RARb), RARB (gene 5915) (UniProt P10826); test: ATG_RARb_TRANS: Attagene TRANS-FACTORIAL HepG2 Assay for human Retinoic Acid Receptor beta (AID 2283004; active means hit-call score of the fitted dose curve at least 0.9, where 1 is the maximum)
Chain of human Retinoic Acid Receptor beta (RARb), RARB (gene 5915) (P10826 whole entry, looked up, the tested form may be a part): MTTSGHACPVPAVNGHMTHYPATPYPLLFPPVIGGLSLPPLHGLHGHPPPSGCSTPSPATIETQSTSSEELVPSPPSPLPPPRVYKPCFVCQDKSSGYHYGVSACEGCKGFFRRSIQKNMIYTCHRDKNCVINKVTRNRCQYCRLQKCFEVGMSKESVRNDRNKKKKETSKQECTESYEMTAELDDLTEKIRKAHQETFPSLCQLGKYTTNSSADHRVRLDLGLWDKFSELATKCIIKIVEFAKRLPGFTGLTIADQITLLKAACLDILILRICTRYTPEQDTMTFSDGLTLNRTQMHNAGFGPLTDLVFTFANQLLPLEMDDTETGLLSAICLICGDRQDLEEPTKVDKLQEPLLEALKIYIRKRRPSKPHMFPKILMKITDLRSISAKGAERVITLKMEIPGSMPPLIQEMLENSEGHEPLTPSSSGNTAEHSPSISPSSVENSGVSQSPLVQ
Summary of the method: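 Induction of reporter mRNA from a chimeric RARb-Gal4 construct was measured by RT-PCR, FAM labelling, HpaI digestion and capillary electrophoresis. Measurements followed 24 h compound treatment of transiently transfected human HepG2 liver cells, with DMSO as baseline.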

[19] = BSK_3C_uPAR: BioMAP Diversity Plus: 3C Assay for Urokinase-type plasminogen activator receptor (uPAR) Biomarker Activity (AID 2282998); conditions: BioMAP 3C HUVEC, uPAR biomarker ELISA; actives raise or lower the signal
Summary of the method: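 ELISA readout of uPAR on human vascular endothelium (umbilical vein primary cells), taken 24 h after chemical dosing. Increases and decreases are both fitted relative to DMSO vehicle.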

[20] = BSK_3C_Proliferation: Cell Proliferation Assessment in the BioMAP Diversity Plus: 3C Assay (AID 2283006); conditions: primary human endothelial cells (HUVEC);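 on AC50: potency may reflect either rise or fall in cell number versus DMSO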
Summary of the method: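 Proliferation of human vascular endothelial primary cells after 48 h dosing, quantified as SRB-stained protein at 560 nm relative to DMSO.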

Measured: AC50

COc1ccc(C=O)cc1OC
inactive: [1] | [2] | [3] | [4] | [5] | [6]

CN(C)P(=O)(N(C)C)N(C)C
inactive: [1] | [2] | [3] | [7] | [8] | [5] | [9]

CCc1ccccc1N
inactive: [1] | [2] | [3] | [7] | [4] | [5] | [9] | [6]

CCC(=O)C(CC(C)N(C)C)(c1ccccc1)c1ccccc1 (stereo not given)
inactive: [1] | [2] | [3] | [10] | [11] | [12] | [4] | [13] | [5] | [9] | [14]

ClC1(Cl)C2(Cl)C3(Cl)C4(Cl)C(Cl)(Cl)C5(Cl)C3(Cl)C1(Cl)C5(Cl)C24Cl (stereo not given)
inactive: [1] | [2] | [3] | [7] | [15] | [10] | [11] | [12] | [16] | [13] | [9] | [6]

O=C/C=C/c1ccccc1
inactive: [1] | [2] | [17] | [4] | [18] | [6]
active: [3] 30.8 µM | [5] 28.7 µM | [9] 12.1 µM

CCCCOCCOC(C)=O
inactive: [1] | [2] | [3] | [7] | [16] | [5] | [9]

Nc1ccc(-c2ccc(N)c(Cl)c2)cc1Cl
active: [3] 2.66 µM | [12] 1.93 µM | [5] 11.9 µM | [9] 13.2 µM
inactive: [1] | [2] | [15] | [10] | [11] | [4] | [13] | [6]

O=C(O)CCC(F)(C(F)(F)F)C(F)(F)F
inactive: [10] | [19] | [11] | [12] | [13]

ClCc1ccccn1
active: [3] 44.3 µM
inactive: [1] | [2] | [15] | [4] | [16] | [5] | [9] | [6]

COP(=S)(OC)Oc1ccc(Sc2ccc(OP(=S)(OC)OC)cc2)cc1
inactive: [1] | [2] | [15] | [10] | [11] | [16] | [13] | [14]
active: [3] 3.58 µM | [12] 20 µM | [4] 22.7 µM | [20] 15.7 µM | [5] 13.7 µM | [9] 4.45 µM

CC1(C)Cc2cccc(O)c2O1
inactive: [1] | [2] | [3] | [10] | [19] | [11] | [12] | [13] | [20] | [9] | [14]

CC(=O)OC(c1ccccc1)C(Cl)(Cl)Cl (stereo not given)
inactive: [1] | [2] | [3] | [7] | [10] | [11] | [12] | [4] | [16] | [13] | [5]
active: [9] 59 µM

Nc1cccc2ccccc12
active: [3] 77.9 µM | [10] 12.4 µM | [20] 7.58 µM
inactive: [1] | [2] | [7] | [19] | [11] | [12] | [4] | [13] | [5] | [9]

Cc1ccc2ccccc2c1C
inactive: [2] | [4] | [16] | [18] | [5] | [9] | [14] | [6]

O=CC=O
inactive: [1] | [2] | [3] | [7] | [4] | [16] | [5] | [6]

O=C(O)C(Cl)(Cl)Cl
inactive: [1] | [2] | [3] | [7] | [15] | [10] | [19] | [11] | [12] | [4] | [13] | [18] | [8] | [9] | [6]

C1CCC(NC2CCCCC2)CC1
inactive: [1] | [2] | [3] | [15] | [4] | [18] | [8] | [5] | [9] | [14]

Oc1cccc2cccnc12
inactive: [1] | [2] | [10] | [4] | [16] | [13] | [5] | [9] | [6]
active: [3] 15.3 µM and 1.64 µM | [11] 10.4 µM | [12] 2.69 µM | [20] 4.78 µM

— PubChem BioAssay (EPA / NIEHS)
